The values that follow come from PubChem BioAssay AID1255 (The Scripps Research Institute Molecular Screening Center, 2008).

Structures are written as SMILES. Screen size: about 1,200 compounds; about 330 (28%) were called active. Only a sample is shown. Unmarked numbers belong to inactive results. Rule as the data show it: active = inhibition above about 17%; inactive = the rest.

The target of this assay is Neuropeptide Y receptor type 2 (Homo sapiens) (UniProt P49146). Description: NPY-Y2 receptor antagonists, selectivity check, confirmation, counter-screen for NPY-Y1 antagonist project, HEK293-CNG cells, membrane potential fluorescence, triplicate (AID 1255).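 Also: 0% = DMSO with agonist challenge and 100% = reference antagonist.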 The conditions noted are these: antagonism, at 3.6 µM, hits give high values, cells given NPY, then isoproterenol.
Neuropeptide Y receptor type 2 (Homo sapiens), sequence (P49146 whole entry, looked up): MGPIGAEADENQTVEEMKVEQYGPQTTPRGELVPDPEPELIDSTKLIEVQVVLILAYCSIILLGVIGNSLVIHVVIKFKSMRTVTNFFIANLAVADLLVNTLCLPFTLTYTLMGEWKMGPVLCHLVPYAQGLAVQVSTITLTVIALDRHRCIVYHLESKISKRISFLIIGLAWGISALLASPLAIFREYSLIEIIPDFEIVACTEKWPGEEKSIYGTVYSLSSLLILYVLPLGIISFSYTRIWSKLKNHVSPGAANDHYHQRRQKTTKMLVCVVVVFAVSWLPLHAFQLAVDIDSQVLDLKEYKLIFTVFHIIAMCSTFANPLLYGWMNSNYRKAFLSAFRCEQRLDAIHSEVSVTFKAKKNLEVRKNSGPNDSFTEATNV
A word on the inhibition: it is the change of the read-out against control, counted positive when it falls. On to `COc1ccccc1N1CCN(C(=O)CN(Cc2ccc(Cl)cc2)S(C)(=O)=O)CC1`, for which the inhibition is 3.69%.

For the compound `O=C(Cc1cccs1)N(CC1CCCO1)C1(C(=O)NC2CCCCC2)CCCCC1` (stereo not drawn), the inhibition was 11.1%.

Turning to `CCc1ccc(CNC(=O)C2CCCN(c3nc4ccccc4o3)C2)cc1` (stereo not drawn), the inhibition is 11%.

Turning to `C/C(=N\NC(=S)NCc1ccccc1)c1ccc(Cl)cc1`, the inhibition was 5.13%.

Turning to `OC(COCCC12CC3CC(CC(C3)C1)C2)CN1CCCCC1` (stereo not drawn), the inhibition is 12.7%.

Turning to `CC(C)Cn1cnc2c1c(=O)n(CC(O)c1ccccc1)c(=O)n2CC(C)C` (stereo not drawn), the inhibition is -0.53%.

Regarding `CCCOC(=O)c1[nH]c2c(c1C)C(=O)CC(c1cccs1)C2` (stereo not drawn), the inhibition was 16.7%.

In the case of `CCC(=O)c1c[nH]c(C(=O)NCC2CCCO2)c1` (stereo not drawn), the inhibition was 2.61%.

With `CS(=O)(=O)N1CCCC(C(=O)N2CCOCC2)C1` (stereo not drawn), the inhibition was 0.64%.

For `Cc1ccc(SCCC(=O)OCC(=O)Nc2ncc(Cl)cc2Cl)cc1`, the inhibition was 5.65%.

Take `O=C(CSc1nnnn1C1CCCC1)Nc1ccc2c(c1)OCCO2`: the inhibition is 7.69%.

Regarding `CCOC(=O)c1nn(-c2cccc(C)c2)cc1C(=O)c1ccccc1`, the inhibition is 6.78%.

For the compound `O=C(NCCCN1CCOCC1)c1cnn2c(-c3ccccc3)cc(-c3ccccc3)nc12`, the inhibition is 18.8% (active).

As for `O=C(CSc1nc2cc3c(cc2c(=O)n1CCC1=CCCCC1)OCO3)NCc1ccco1`, the inhibition was 2.11%.

As to `CCCSc1nc(NCc2ccco2)c2c3c(sc2n1)COC(C)(CC)C3` (stereo not drawn), the inhibition was 12.4%.

Turning to `CCCOc1ccc2c3c(c(=O)oc2c1OCCC)CCC3`, the inhibition is 15.6%.

With `CN(C)CCCCCN(C)Cc1cc2ccccc2o1`, the inhibition was 14.4%.

For the compound `O=C(/C=C/c1ccco1)Nc1cccc(-c2nc3ccccc3[nH]2)c1`, the inhibition is 7.24%.

On to `OCC1(CCc2ccccc2)CCN(Cc2ccc3nsnc3c2)CC1`, for which the inhibition was 9.39%.

Consider `Oc1ccc(-c2[nH]ncc2-c2nc3ccccc3s2)c(O)c1`, for which the inhibition was 3.58%.

Take `CCOC(=O)N1CCN(S(=O)(=O)c2ccc(C(=O)Nc3ccc(F)cc3F)cc2)CC1`: the inhibition is 10.3%.

With `CCCCCCC(=O)Nc1nc(C)c(-c2csc(Nc3cccc(OC)c3)n2)s1`, the inhibition is 2.61%.

On to `Cc1ccc(-c2cc(C(=O)N3CCc4ccccc4C3)no2)cc1`, for which the inhibition is 12.8%.

With `CCS(=O)(=O)n1nc(-c2ccccc2)nc1SCc1ccccc1`, the inhibition was 13.4%.

For the compound `Fc1ccc(-c2nnc(CSc3nnc(-c4ccc5c(c4)OCO5)o3)o2)cc1`, the inhibition is 9.04%.

In the case of `Cc1ccccc1Nc1scc(-c2ccc(Br)cc2)[n+]1-c1ccccc1C`, the inhibition was 12.3%.

Regarding `CC1CN(CCCOc2ccccc2-c2ccccc2)CC(C)O1` (stereo not drawn), the inhibition is 6.39%.

With `CC(C)(C)NCc1cc(Br)ccc1OC1CCCC1`, the inhibition was 10.4%.

Regarding `c1ccc2c(NC3C4CC5CC(C4)CC3C5)nc(N3CCOCC3)nc2c1` (stereo not drawn), the inhibition is 30.1% (active).

On to `COc1cccc(CNCCc2c[nH]c3ccccc23)c1OCc1ccccc1F`, for which the inhibition is 16.7%.

Turning to `COc1ccc(C(=O)CSc2nnc(COc3ccccc3)n2Cc2ccco2)cc1`, the inhibition was 6.65%.

Take `c1ccc(-c2ccccc2OCCN2CCCCC2)cc1`: the inhibition was 6.63%.

Take `COc1ccccc1C1C2=C(COC2=O)Nc2cc3c(cc21)OCO3` (stereo not drawn): the inhibition was 10.6%.

On to `Cc1ccc(Cn2c(NC(=O)c3ccco3)nc3ccccc32)cc1`, for which the inhibition is 24.2% (active).

Consider `COC(=O)C1=C(Nc2ccc(C)cc2)C=C(C)C(C(=O)OC)C1c1ccc(F)cc1` (stereo not drawn), for which the inhibition is 15.2%.

On to `CCN1CCN(CCNC(=O)c2ccc(/C=C3/Sc4ccccc4N(Cc4cccc(C)c4)C3=O)cc2)CC1`, for which the inhibition was 27% (active).

In the case of `Cc1nc(-c2ccccc2)sc1C(=O)/C=C/c1ccccc1`, the inhibition was 16.5%.

Consider `COC(=O)c1ccc(COC(=O)c2c(C)nn(Cc3ccccc3Cl)c2Cl)o1`, for which the inhibition was 8.24%.

Consider `O=C(c1cc(-c2ccc(O)cc2)on1)N1CCCc2ccccc21`, for which the inhibition was 2.92%.

For `CCCCCCCCn1c2c(c(=N)c3c1CCC3)CCCC2`, the inhibition is 44.6% (active).

For the compound `Clc1ccccc1-c1cc(COc2ccc3ccccc3c2)no1`, the inhibition is 18.4% (active).

Consider `Cc1ccc(N2C(=O)C3N=NN(CC(=O)N4N=C(c5cccc6ccccc56)CC4c4ccccc4)C3C2=O)cc1` (stereo not drawn), for which the inhibition was 5.5%.

Consider `O=C(CN1CCN(c2ncc(C(F)(F)F)cc2Cl)CC1)Nc1ccc2c(c1)OCO2`, for which the inhibition is 18.4% (active).

As to `COc1ccc(C(c2nnnn2C2CCCCC2)N2CCN(c3ccccc3F)CC2)cc1` (stereo not drawn), the inhibition is 10.2%.

For the compound `CCCCc1c(O)nc2n(c1=O)CCS2`, the inhibition was 2.74%.

For the compound `Cc1ccc(/C=N/NC(=O)COc2ccccc2-c2ccccc2)cc1`, the inhibition was 28.1% (active).

With `COc1ccc(CCN(C(=O)COc2ccccc2)c2nc(-c3ccccc3)cs2)cc1OC`, the inhibition was 17.3% (active).

As for `COc1cc2c(C(=O)N3CCN(C)CC3)c(CSc3ccccc3)n(C)c2cc1Br`, the inhibition is 19.6% (active).

Consider `CC(Oc1ccc2ccccc2c1)C(=O)NNC(=S)NC(=O)c1ccco1` (stereo not drawn), for which the inhibition was 10.2%.

On to `CC(Nc1nc(N2CCN(CCO)CC2)nc2ccccc12)c1ccccc1` (stereo not drawn), for which the inhibition was 10.1%.

Consider `O=C(NCCc1ccc2c(c1)OCCO2)c1cc2ccccc2o1`, for which the inhibition is 14.6%.

For the compound `CC(=O)N1CC(C)c2scc(C)[n+]2-c2ccccc21` (stereo not drawn), the inhibition was 3.05%.

On to `NC(N)=N/N=C/c1ccc(OCc2ccc(Cl)cc2Cl)cc1`, for which the inhibition is 30.3% (active).

For `CC(=O)OC(C)C[N+](C)(C)C` (stereo not drawn), the inhibition is 12.9%.

On to `Cc1ccc(C(=O)N/C(=C/c2ccc(-c3cccc([N+](=O)[O-])c3)o2)C(=O)NCCCN(C)C)cc1`, for which the inhibition is 13.8%.

Turning to `COC(=O)c1ccc(C(NC(=O)OCc2ccccc2)/C(C)=C/[C@@H](C)C(=O)NCc2ccc(OC)c(OC)c2)cc1` (stereo partly drawn), the inhibition is 12.9%.

Consider `Cc1cc(C)c2[nH]c(=O)c(CN(Cc3ccccc3)C(=S)NCCCN(C)C)cc2c1`, for which the inhibition is 26.7% (active).

`Cc1ccc(C(=O)C[n+]2cc(-c3ccccc3)n3c2CCCCC3)cc1`: the inhibition is 14.5%.

In the case of `O=C1c2cccnc2C(Nc2ccc(S(=O)(=O)N3CCCCCC3)cc2)N1Cc1ccccc1` (stereo not drawn), the inhibition was 2.58%.

For the compound `CCOC(=O)CSc1nc2c(sc(=S)n2CCc2ccccc2)c(=O)n1Cc1ccco1`, the inhibition was 14.4%.

Take `COc1ccc(-c2[nH]nc(-c3ccccc3)c2-c2nc3ccccc3[nH]2)cc1`: the inhibition was 17%.

With `O=S(=O)(O)c1nc2ccccc2n1Cc1ccc(Cl)cc1`, the inhibition was 5.74%.

On to `CCCCn1nc(C(=O)N2CCc3ccccc32)c2ccccc2c1=O`, for which the inhibition is 3.7%.

Consider `COc1ccc(C2Nc3ccccc3C(=O)N2Cc2ccccc2)cc1Cn1nnc2ccccc21` (stereo not drawn), for which the inhibition was 8.37%.

In the case of `Cc1cc(C(C)(C)C)oc1C(=O)N(CC(=O)NC1CCCC1)Cc1ccc(Cl)cc1`, the inhibition is 19.8% (active).

On to `Cc1ccc2nc(-c3ccccn3)cc(C(=O)Nc3ccc4c(c3)OCO4)c2c1`, for which the inhibition was 25.5% (active).

With `CCOC1CCCCC1NS(=O)(=O)c1ccc(Cl)cc1` (stereo not drawn), the inhibition is 1.15%.

With `CCCC(=O)Nc1nc2ccc(NC(=O)c3c(F)c(F)c(OC)c(F)c3F)cc2s1`, the inhibition is 11.5%.
